Source: PubChem
NRP1-CendR mod: modulators of CendR peptide binding to human neuropilin-1 | O14786 | FAM-RPARPAR peptide binding to NRP-1, fluorescence polarization | inhibition, % at 25 µM | hit rate 0.85% among 360,000 | AID 602438;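 active = inhibition or corrected inhibition above about 18%, plus a signal ratio from 0.5 to 1.5, limit read from the data, passing the limit was not always enough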
ADAM17 inh: inhibitors of human ADAM17 | P78536 | recombinant ADAM17, EDANS/DABCYL FRET peptide cleavage | inhibition, % at 6.95 µM | hit rate 0.83% among 370,000 | AID 720648;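 active = inhibition above the mean of compounds lying between control limits plus 3 SD, set per campaign, cut at about 8.5% in these data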;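 also: 0% = DMSO-only wells as the low control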
APOBEC3A inh: human APOBEC3A DNA deaminase inhibition; inhibition, % at 20 µM; recombinant A3A, FAM/TAMRA ssDNA deamination fluorescence; hit rate 0.41% among 330,000;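 active = at least 40% inhibition at 20 µM here, with at most 30% in a related deaminase screen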;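 also: plate controls were A3A with DMSO for no effect and wells lacking A3A enzyme for full effect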
Target sequence (P31941 whole entry, looked up): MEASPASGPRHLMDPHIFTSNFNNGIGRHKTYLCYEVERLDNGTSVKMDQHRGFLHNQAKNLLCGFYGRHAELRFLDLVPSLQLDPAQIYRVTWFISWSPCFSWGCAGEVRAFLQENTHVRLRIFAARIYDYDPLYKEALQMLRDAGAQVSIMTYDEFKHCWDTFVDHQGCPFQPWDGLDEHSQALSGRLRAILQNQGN
A3G deaminase: APOBEC3G (human) deaminase inhibition; Q9HC16; inhibition, % at 20 µM; recombinant A3G, ssDNA deamination FAM/TAMRA fluorescence; hit rate 0.28% among 330,000;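 active = inhibition of at least 40% at 20 µM, with no more than 30% in the related APOBEC3A deaminase screen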;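 also: plate controls were DMSO wells with A3G for no effect and wells lacking A3G enzyme for full effect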
Target sequence (Q9HC16 whole entry, looked up): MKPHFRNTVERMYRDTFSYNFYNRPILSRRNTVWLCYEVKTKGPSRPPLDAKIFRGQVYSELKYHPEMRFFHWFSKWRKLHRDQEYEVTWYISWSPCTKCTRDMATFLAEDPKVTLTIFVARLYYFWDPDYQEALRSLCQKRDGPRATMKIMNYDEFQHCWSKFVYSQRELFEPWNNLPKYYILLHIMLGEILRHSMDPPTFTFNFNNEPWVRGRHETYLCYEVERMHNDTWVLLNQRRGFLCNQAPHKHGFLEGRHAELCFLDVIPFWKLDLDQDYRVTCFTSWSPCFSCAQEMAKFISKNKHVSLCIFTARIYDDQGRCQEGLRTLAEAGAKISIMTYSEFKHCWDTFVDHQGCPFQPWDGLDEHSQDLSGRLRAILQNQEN
ADAM10 inh: ADAM10 inhibition, QFRET primary screen; O14672; recombinant ADAM10, EDANS/DABCYL FRET peptide cleavage, 3 h; inhibition, % at 7 µM; hit rate 0.62% among 370,000;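 active = inhibition above a per-campaign cutoff equal to the mean of compounds falling between control-based bounds plus 3 SD, cut at about 20% in these data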;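 also: 0% = DMSO wells while the 100% control is not disclosed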
ADAM10 confirm: human ADAM10 inhibition, confirmation | ADAM10 QFRET peptide cleavage, EDANS fluorescence | hit rate 1% among 2,100 | shares compounds with ADAM10 inh | inhibition, % at 6.95 µM;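 active = inhibition above about 20% chosen separately for each screening run, limit read from the data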;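 also: 0% = DMSO wells and 100% = marimastat wells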
ADAM17 counter: counter-screen for ADAM10 exosite inhibitors: inhibitors of human ADAM17; shares compounds with ADAM10 inh; ADAM17 QFRET peptide cleavage, EDANS fluorescence; inhibition, % at 6.95 µM; hit rate 0.5% among 2,100;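 active = mean triplicate inhibition above the solvent-only control wells' mean plus 3 SD, cut at about 12% in these data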;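 also: 0% = DMSO wells and 100% = marimastat wells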
ADAM10 ctr: inhibits human ADAM10 in ADAM17 exosite counter-screen | shares compounds with ADAM17 inh | recombinant ADAM10, EDANS/DABCYL FRET peptide cleavage, 3 h | inhibition, % at 6.95 µM | hit rate 47% among 2,900 | AID 743256;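 active = mean inhibition over the triplicate runs exceeds the activity threshold set in the earlier primary screen, cut at about 20% in these data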;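 also: 0% = DMSO wells and 100% = marimastat wells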
ADAM17 confirm: confirmation of inhibitors of human ADAM17; shares compounds with ADAM17 inh; recombinant ADAM17, EDANS/DABCYL QFRET peptide cleavage; inhibition, % at 6.95 µM; hit rate 65% among 2,900;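 active = mean inhibition across replicates above the hit cutoff set in the primary screen, cut at about 8.5% in these data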;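 also: 0% = DMSO wells and 100% = marimastat wells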
The depositor's hits bear a star. The list is not random: actives were taken first. Their share in the collection is about 2.4%.

How did CC1CN(c2ccnc3cc(Cl)ccc23)CCN1C(=O)c1ccc(Cl)cc1 (centres undefined) do in these assays?
ADAM17 inh: -1; ADAM10 inh: -5

Results for O=C(Cc1c[nH]c2ccccc12)Nc1ccc(Nc2cccnc2)c(Br)c1 ?
ADAM17 inh: 1; ADAM10 inh: 10

What do the screens show for `COc1cccc(-c2cnc(C(O)c3cccc(OC)c3)[nH]2)c1` (centres undefined)?
NRP1-CendR mod: 2; ADAM17 inh: -2; ADAM10 inh: -1

How did CC(C)C1C(=O)N(Cc2cn(CC3CCCCC3)nn2)CCS(=O)(=O)N1Cc1ccc(-c2ccccc2)cc1 (centres undefined) do in these assays?
NRP1-CendR mod: -1; ADAM17 inh: 11*; ADAM10 inh: 22*; ADAM10 confirm: 14; ADAM17 counter: 3; ADAM10 ctr: 38*; ADAM17 confirm: 15*

What do the screens show for `COc1ccc(/C=C/S(=O)(=O)NCC(C)C)c(CNC(=O)OC(C)(C)C)c1`?
ADAM17 inh: -3; ADAM10 inh: -13

What do the screens show for `COc1ccc(-c2cc(-c3nnc(SCC(=O)Nc4ccc(OCc5ccccc5)cc4)n3N)[nH]n2)cc1`?
ADAM17 inh: 1; ADAM10 inh: 1

How did COc1ccc(C(c2c[nH]c3ccccc23)c2c[nH]c3ccccc23)cc1O do in these assays?
NRP1-CendR mod: -11; ADAM17 inh: 11*; APOBEC3A inh: 3; A3G deaminase: -3; ADAM10 inh: 31*; ADAM10 confirm: 13; ADAM17 counter: 4; ADAM10 ctr: 43*; ADAM17 confirm: 20*

How did COc1ccc(CCNc2oc(COc3ccc(F)cc3)nc2C#N)cc1 do in these assays?
NRP1-CendR mod: -3; ADAM17 inh: 10*; APOBEC3A inh: -7; A3G deaminase: -7; ADAM10 inh: 24*; ADAM10 confirm: 10; ADAM17 counter: 3; ADAM10 ctr: 33*; ADAM17 confirm: 18*

Results for COc1cc(Cn2cc([C@]34C[C@H]5C(=O)N(C)CC(=O)N5[C@H]3N(S(=O)(=O)c3ccccc3)c3ccccc34)c3ccccc32)cc(OC)c1 ?
ADAM17 inh: 1; ADAM10 inh: 5

Results for Cc1ccc(C)c(Cn2nnc3c(=O)[nH]c(C4CCN(S(=O)(=O)c5ccc(S(=O)(=O)NC6CC6)cc5)CC4)nc32)c1 ?
NRP1-CendR mod: 8; ADAM17 inh: 11*; APOBEC3A inh: -5; A3G deaminase: -12; ADAM10 inh: 25*; ADAM10 confirm: 5; ADAM17 counter: 2; ADAM10 ctr: 39*; ADAM17 confirm: 21*

Results for COc1ccc(-c2cn[nH]c2-c2ccc(OCc3ccccc3)cc2O)cc1OC ?
NRP1-CendR mod: -2; ADAM17 inh: 9.7*; APOBEC3A inh: 3; A3G deaminase: -3; ADAM10 inh: 33*; ADAM10 confirm: 11; ADAM17 counter: 3; ADAM10 ctr: 34*; ADAM17 confirm: 16*

What do the screens show for `CCC(C)NS(=O)(=O)c1ccc(NC(=O)C(Sc2ccccc2)c2ccccc2)cc1` (centres undefined)?
NRP1-CendR mod: 1; ADAM17 inh: 20*; APOBEC3A inh: 2; A3G deaminase: -4; ADAM10 inh: 41*; ADAM10 confirm: 8; ADAM17 counter: 3; ADAM10 ctr: 42*; ADAM17 confirm: 22*

What do the screens show for `Cc1ccccc1N1CCN(C2=Nc3ccccc3Sc3ccccc32)CC1`?
ADAM17 inh: -2; ADAM10 inh: -6

What do the screens show for `O=c1[nH]c(=S)[nH]c2c1C(c1cccc(C(F)(F)F)c1)OC(CCc1ccccc1)C2` (centres undefined)?
NRP1-CendR mod: -13; ADAM17 inh: 14*; ADAM10 inh: 27*; ADAM10 confirm: 6; ADAM17 counter: 2; ADAM10 ctr: 30*; ADAM17 confirm: 16*

What do the screens show for `CC(C)C1C(=O)N(Cc2cn(CCC3OCCO3)nn2)CCS(=O)(=O)N1Cc1ccc(-c2ccc(F)cc2Cl)cc1` (centres undefined)?
NRP1-CendR mod: 10; ADAM17 inh: 10*; ADAM10 inh: 24*; ADAM10 confirm: 6; ADAM17 counter: 2; ADAM10 ctr: 33*; ADAM17 confirm: 17*

How did Cc1ccc(NC(=O)COC(=O)/C(=C/c2cccs2)c2cccs2)cc1S(=O)(=O)N(C)C do in these assays?
NRP1-CendR mod: -2; ADAM17 inh: 15*; APOBEC3A inh: 0; A3G deaminase: -6; ADAM10 inh: 24*; ADAM10 confirm: 7; ADAM17 counter: 3; ADAM10 ctr: 12; ADAM17 confirm: 13*

What do the screens show for `c1ccc(Cc2cnc(N3CCN(Cc4cccc(-c5ccsc5)n4)CC3)nc2)cc1`?
ADAM17 inh: 2; ADAM10 inh: -3

How did COC(=O)[C@]12C[C@H](CC(=O)NCc3cccc4ccccc34)C(=O)N(Cc3ccccc3)C1=C[C@H](C(C)C)O[C@@H]2C1CC1 do in these assays?
ADAM17 inh: 2; ADAM10 inh: 7

How did CCOC(=O)C1=C(C)N(Cc2ccccc2)C(=O)NC1c1ccccc1OS(=O)(=O)c1ccccc1[N+](=O)[O-] (centres undefined) do in these assays?
NRP1-CendR mod: 9; ADAM17 inh: 9.8*; APOBEC3A inh: -3; A3G deaminase: -8; ADAM10 inh: 21*; ADAM10 confirm: 14; ADAM17 counter: 4; ADAM10 ctr: 49*; ADAM17 confirm: 21*

What do the screens show for `C/C=C/c1ccc(OCC(=O)Nc2ccc(C(N)=O)cc2)c(OC)c1`?
NRP1-CendR mod: -2; ADAM17 inh: 0; APOBEC3A inh: 0; A3G deaminase: -6; ADAM10 inh: -7

What do the screens show for `COc1ccccc1S(=O)(=O)N(C)C[C@@H]1Oc2cc(C#CCC(C)C)ccc2S(=O)(=O)N([C@H](C)CO)C[C@@H]1C`?
NRP1-CendR mod: 1; ADAM17 inh: 11*; ADAM10 inh: 26*; ADAM10 confirm: 8; ADAM17 counter: 3; ADAM10 ctr: 46*; ADAM17 confirm: 26*
